Target: AgAbp1
Test: SPOT peptide array binding signal intensity (averaged, normalized) (arbitrary units (background-subtracted, floor 0; scale differs between SH3 domains)); higher = stronger binding of the SH3 domain to the peptide
Method in brief: (§1)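 GST-fused SH3 domains, from four yeast species, were produced in E. coli BL21(DE3) and captured on glutathione Sepharose. Membranes of cellulose carrying synthetic 15-mer peptides, in which cysteines had been replaced by serines, were exposed to each domain at 10 μg/ml overnight at 4°C in TBS-based blocking buffer. After anti-GST antibody, an HRP anti-mouse secondary and luminol, spots were imaged and quantified using Genespotter. Binding signal is normalized and background-subtracted spot intensity, averaged over replicates, in arbitrary units that differ between domains.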

Row | Binder | SPOT peptide array binding signal intensity
1 | RRRIAYPFYPFKKLG | 69

Target: AgBbc1
Test: as above
Method in brief: as §1

Row | Binder | SPOT peptide array binding signal intensity
2 | RRRIAYPFYPFKKLG | ≤ 0

Target: AgBem1-D1
Test: as above
Method in brief: as §1

Row | Binder | SPOT peptide array binding signal intensity
3 | RRRIAYPFYPFKKLG | 22

Target: AgBzz1-D1
Test: as above
Method in brief: as §1

Row | Binder | SPOT peptide array binding signal intensity
4 | RRRIAYPFYPFKKLG | 32.5

Target: AgBzz1-D2
Test: as above
Method in brief: as §1

Row | Binder | SPOT peptide array binding signal intensity
5 | RRRIAYPFYPFKKLG | 9

Target: AgCyk3
Test: as above
Method in brief: as §1

Row | Binder | SPOT peptide array binding signal intensity
6 | RRRIAYPFYPFKKLG | 1

Target: AgFus1
Test: as above
Method in brief: as §1

Row | Binder | SPOT peptide array binding signal intensity
7 | RRRIAYPFYPFKKLG | 337

Target: AgHof1
Test: as above
Method in brief: as §1

Row | Binder | SPOT peptide array binding signal intensity
8 | RRRIAYPFYPFKKLG | 8.75

Target: AgHse1
Test: as above
Method in brief: as §1

Row | Binder | SPOT peptide array binding signal intensity
9 | RRRIAYPFYPFKKLG | 914

Target: AgLsb1
Test: as above
Method in brief: as §1

Row | Binder | SPOT peptide array binding signal intensity
10 | RRRIAYPFYPFKKLG | 1.5

Target: AgLsb4
Test: as above
Method in brief: as §1

Row | Binder | SPOT peptide array binding signal intensity
11 | RRRIAYPFYPFKKLG | 19.5

Target: AgMyo5
Test: as above
Method in brief: as §1

Row | Binder | SPOT peptide array binding signal intensity
12 | RRRIAYPFYPFKKLG | 1.75

Target: AgNbp2
Test: as above
Method in brief: as §1

Row | Binder | SPOT peptide array binding signal intensity
13 | RRRIAYPFYPFKKLG | 124

Target: AgRvs167
Test: as above
Method in brief: as §1

Row | Binder | SPOT peptide array binding signal intensity
14 | RRRIAYPFYPFKKLG | 6.5

Target: AgSho1
Test: as above
Method in brief: as §1

Row | Binder | SPOT peptide array binding signal intensity
15 | RRRIAYPFYPFKKLG | 79

Target: AgSla1-D1-D2
Test: as above
Method in brief: as §1

Row | Binder | SPOT peptide array binding signal intensity
16 | RRRIAYPFYPFKKLG | 22

Target: AgSla1-D3
Test: as above
Method in brief: as §1

Row | Binder | SPOT peptide array binding signal intensity
17 | RRRIAYPFYPFKKLG | ≤ 0

Target: CaAbp1-D1
Test: as above
Method in brief: as §1

Row | Binder | SPOT peptide array binding signal intensity
18 | RRRIAYPFYPFKKLG | 482

Target: CaAbp1-D2
Test: as above
Method in brief: as §1

Row | Binder | SPOT peptide array binding signal intensity
19 | RRRIAYPFYPFKKLG | 238

Target: CaBbc1
Test: as above
Method in brief: as §1

Row | Binder | SPOT peptide array binding signal intensity
20 | RRRIAYPFYPFKKLG | 0.25

Target: CaBem1-D1
Test: as above
Method in brief: as §1

Row | Binder | SPOT peptide array binding signal intensity
21 | RRRIAYPFYPFKKLG | 23

Target: CaBzz1-D1
Test: as above
Method in brief: as §1

Row | Binder | SPOT peptide array binding signal intensity
22 | RRRIAYPFYPFKKLG | 21

Target: CaBzz1-D2
Test: as above
Method in brief: as §1

Row | Binder | SPOT peptide array binding signal intensity
23 | RRRIAYPFYPFKKLG | 9.5

Target: CaCyk3
Test: as above
Method in brief: as §1

Row | Binder | SPOT peptide array binding signal intensity
24 | RRRIAYPFYPFKKLG | 1

Target: CaFus1
Test: as above
Method in brief: as §1

Row | Binder | SPOT peptide array binding signal intensity
25 | RRRIAYPFYPFKKLG | 672

Target: CaHof1
Test: as above
Method in brief: as §1

Row | Binder | SPOT peptide array binding signal intensity
26 | RRRIAYPFYPFKKLG | 0.5

Target: CaHse1
Test: as above
Method in brief: as §1

Row | Binder | SPOT peptide array binding signal intensity
27 | RRRIAYPFYPFKKLG | 47.8

Target: CaLsb1
Test: as above
Method in brief: as §1

Row | Binder | SPOT peptide array binding signal intensity
28 | RRRIAYPFYPFKKLG | ≤ 0

Target: CaLsb4
Test: as above
Method in brief: as §1

Row | Binder | SPOT peptide array binding signal intensity
29 | RRRIAYPFYPFKKLG | 15

Target: CaMyo5
Test: as above
Method in brief: as §1

Row | Binder | SPOT peptide array binding signal intensity
30 | RRRIAYPFYPFKKLG | 0.25

Target: CaNbp2
Test: as above
Method in brief: as §1

Row | Binder | SPOT peptide array binding signal intensity
31 | RRRIAYPFYPFKKLG | 565

Target: CaRvs167
Test: as above
Method in brief: as §1

Row | Binder | SPOT peptide array binding signal intensity
32 | RRRIAYPFYPFKKLG | 13.3

Target: CaRvs167-3
Test: as above
Method in brief: as §1

Row | Binder | SPOT peptide array binding signal intensity
33 | RRRIAYPFYPFKKLG | 62.5

Target: CaSho1
Test: as above
Method in brief: as §1

Row | Binder | SPOT peptide array binding signal intensity
34 | RRRIAYPFYPFKKLG | 486

Target: CaSla1-D1-D2
Test: as above
Method in brief: as §1

Row | Binder | SPOT peptide array binding signal intensity
35 | RRRIAYPFYPFKKLG | ≤ 0

Target: CaSla1-D3
Test: as above
Method in brief: as §1

Row | Binder | SPOT peptide array binding signal intensity
36 | RRRIAYPFYPFKKLG | 2.5

Target: ScAbp1
Test: as above
Method in brief: as §1

Row | Binder | SPOT peptide array binding signal intensity
37 | RRRIAYPFYPFKKLG | 103

Target: ScBbc1
Test: as above
Method in brief: as §1

Row | Binder | SPOT peptide array binding signal intensity
38 | RRRIAYPFYPFKKLG | ≤ 0

Target: ScBem1-D1
Test: as above
Method in brief: as §1

Row | Binder | SPOT peptide array binding signal intensity
39 | RRRIAYPFYPFKKLG | 16

Target: ScBzz1-D1
Test: as above
Method in brief: as §1

Row | Binder | SPOT peptide array binding signal intensity
40 | RRRIAYPFYPFKKLG | 6

Target: ScBzz1-D2
Test: as above
Method in brief: as §1

Row | Binder | SPOT peptide array binding signal intensity
41 | RRRIAYPFYPFKKLG | 14

Target: ScCyk3
Test: as above
Method in brief: as §1

Row | Binder | SPOT peptide array binding signal intensity
42 | RRRIAYPFYPFKKLG | 38.5

Target: ScFus1
Test: as above
Method in brief: as §1

Row | Binder | SPOT peptide array binding signal intensity
43 | RRRIAYPFYPFKKLG | 230

Target: ScHof1
Test: as above
Method in brief: as §1

Row | Binder | SPOT peptide array binding signal intensity
44 | RRRIAYPFYPFKKLG | 0.5

Target: ScHse1
Test: as above
Method in brief: as §1

Row | Binder | SPOT peptide array binding signal intensity
45 | RRRIAYPFYPFKKLG | 1700

Target: ScLsb1
Test: as above
Method in brief: as §1

Row | Binder | SPOT peptide array binding signal intensity
46 | RRRIAYPFYPFKKLG | 3.5

Target: ScLsb2
Test: as above
Method in brief: as §1

Row | Binder | SPOT peptide array binding signal intensity
47 | RRRIAYPFYPFKKLG | 4

Target: ScLsb3
Test: as above
Method in brief: as §1

Row | Binder | SPOT peptide array binding signal intensity
48 | RRRIAYPFYPFKKLG | 104

Target: ScLsb4
Test: as above
Method in brief: as §1

Row | Binder | SPOT peptide array binding signal intensity
49 | RRRIAYPFYPFKKLG | 11

Target: ScMyo3
Test: as above
Method in brief: as §1

Row | Binder | SPOT peptide array binding signal intensity
50 | RRRIAYPFYPFKKLG | 4

Target: ScMyo5
Test: as above
Method in brief: as §1

Row | Binder | SPOT peptide array binding signal intensity
51 | RRRIAYPFYPFKKLG | ≤ 0

Target: ScNbp2
Test: as above
Method in brief: as §1

Row | Binder | SPOT peptide array binding signal intensity
52 | RRRIAYPFYPFKKLG | 173

Target: ScPex13
Test: as above
Method in brief: as §1

Row | Binder | SPOT peptide array binding signal intensity
53 | RRRIAYPFYPFKKLG | 0.5

Target: ScRvs167
Test: as above
Method in brief: as §1

Row | Binder | SPOT peptide array binding signal intensity
54 | RRRIAYPFYPFKKLG | 13.3

Target: ScSho1
Test: as above
Method in brief: as §1

Row | Binder | SPOT peptide array binding signal intensity
55 | RRRIAYPFYPFKKLG | 606

Target: ScSla1-D1-D2
Test: as above
Method in brief: as §1

Row | Binder | SPOT peptide array binding signal intensity
56 | RRRIAYPFYPFKKLG | ≤ 0

Target: ScSla1-D3
Test: as above
Method in brief: as §1

Row | Binder | SPOT peptide array binding signal intensity
57 | RRRIAYPFYPFKKLG | ≤ 0

Target: SpAbp1-D1
Test: as above
Method in brief: as §1

Row | Binder | SPOT peptide array binding signal intensity
58 | RRRIAYPFYPFKKLG | 155

Target: SpBbc1
Test: as above
Method in brief: as §1

Row | Binder | SPOT peptide array binding signal intensity
59 | RRRIAYPFYPFKKLG | 1

Target: SpBzz1-D1
Test: as above
Method in brief: as §1

Row | Binder | SPOT peptide array binding signal intensity
60 | RRRIAYPFYPFKKLG | 37

From the supplement of paper PMC4466140
